The values that follow come from PubChem BioAssay (NCATS).

Test [1] in a line: High Content Imaging Cell-Based qHTS for Inhibitors of the mTORC1 Signaling Pathway in MEF (Tsc2-/-, p53-/-) Cells (AID 2666).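 Further: percent of cells scored positive for phospho-rpS6 Ser235/236 immunostaining by imaging.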 Further: potency means the concentration at half of the fitted maximal effect. The method, boiled down:
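Inhibition of rpS6 phosphorylation is measured by immunofluorescence imaging in empty-vector Tsc2-/-, p53-/- mouse embryonic fibroblasts after 24 hrs compound exposure at 37 degree Celsius. Results are reported as % positive cells per well.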

Test [2] is described as follows: High Content Imaging Cell-Based qHTS for Inhibitors of the mTORC1 Signaling Pathway in MEF Cells (AID 2667). Further: potency means the concentration at half of the fitted maximal effect. An outline of the steps: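 Fixed-cell imaging of phospho-S6 (Ser235/236, Alexa-488) after 24 hrs of compound treatment at 37 degree Celsius. Signal was normalized to Hoechst, and thresholds from the highest and lowest wells split cells into % active versus % non-active.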

Test [3] in a line: Cytometry Cell-Based qHTS for Inhibitors of the mTORC1 Signaling Pathway in MEF cells (AID 2668). Further: potency means the concentration at half of the fitted maximal effect. An outline of the steps:
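WT MEFs (Tsc2-/-, p53-/- stably re-expressing WT Tsc2) in DMEM + 10% FBS received compounds 24 hrs after plating, for 24 hrs at 37 degree Celsius. Fixed cells stained with Alexa-488 anti-phospho-rpS6 Ser235/236 and propidium iodide; laser-scanning cytometry read-out.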

A short description of test [4]: Validation screen for small molecules that induce DNA re-replication in MCF 10A normal breast cells (AID 463097). Further: nearly all actives have a fitted effect of over 60% in size. The method, boiled down:
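Readout: Hoechst nuclear fluorescence intensity, 405 ex / 500-530 em, by scanning plate imager; re-replication scored as increase in nuclei with elevated DNA content. Cells exposed to compound 48 hr, 37 C, 5% CO2 beforehand.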

Test [5] deals with Ubiquitin carboxyl-terminal hydrolase 2 (Homo sapiens) (UniProt O75604). In words: qHTS Validation Assay for Inhibitors of Ubiquitin-specific Protease USP2a Using CHOP2 as the Reporter (AID 463106). An outline of the steps: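 Inhibition is expressed relative to NEM as the full-inhibition control, with concentration-response curves classed by fit quality, magnitude and activity. Enzyme (USP2 core, 10nM) meets 25nM Ub-CHOP2 after compound preincubation; readings are taken at 60min.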
Ubiquitin carboxyl-terminal hydrolase 2 (Homo sapiens), sequence (O75604 whole entry, looked up): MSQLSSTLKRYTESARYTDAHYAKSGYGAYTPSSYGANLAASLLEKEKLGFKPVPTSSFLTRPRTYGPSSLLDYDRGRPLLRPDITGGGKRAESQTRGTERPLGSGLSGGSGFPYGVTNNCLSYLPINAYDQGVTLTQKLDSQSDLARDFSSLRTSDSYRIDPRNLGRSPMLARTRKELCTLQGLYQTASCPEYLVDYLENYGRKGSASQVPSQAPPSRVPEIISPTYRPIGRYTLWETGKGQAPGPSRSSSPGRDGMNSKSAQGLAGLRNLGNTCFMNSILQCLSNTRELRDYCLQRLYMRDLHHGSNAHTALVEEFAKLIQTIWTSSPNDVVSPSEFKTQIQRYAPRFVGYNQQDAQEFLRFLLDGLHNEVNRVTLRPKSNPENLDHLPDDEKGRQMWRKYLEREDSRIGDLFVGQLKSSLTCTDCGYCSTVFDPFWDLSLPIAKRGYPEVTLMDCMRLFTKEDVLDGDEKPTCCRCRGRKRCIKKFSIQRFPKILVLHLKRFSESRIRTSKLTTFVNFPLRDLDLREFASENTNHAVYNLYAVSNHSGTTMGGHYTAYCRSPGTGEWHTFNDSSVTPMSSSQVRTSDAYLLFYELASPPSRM

Test [6] deals with DNA polymerase III PolC-type (Bacillus subtilis (strain 168)) (UniProt P13267). As to the kind of experiment: qHTS Validation Assay for the Inhibitors of DNA Replication in Gram-Positive Bacteria (AID 485295).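 Further: PicoGreen fluorescence of double-stranded DNA made on primed circular M13 template; series mostly up to about 57 µM.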 The method, boiled down:
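Reconstituted B. subtilis holoenzyme (Pol III, beta clamp, SSB, primase) was preincubated with compound at room temperature, then given single-stranded circular M13Gori plus dNTPs and NTPs. EDTA-containing PicoGreen stopped the reaction, and dsDNA product was read by fluorescence.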

Test [7] has as its target Tumor susceptibility gene 101 protein (Homo sapiens) (UniProt Q99816). In words: qHTS Validation Assay for Iinhibitors of HIV-1 Budding by Blocking the Interaction of PTAP/TSG101 (AID 485342; calls by dose curve). An outline of the steps: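 Tsg101 binding domain (10 uM final) in pH 7.5 HEPES/NaCl/Tween 20/EDTA/TCEP buffer was mixed with pin-transferred compounds, then FITC-labeled PTAP peptide (50 nM final) was added; after 20 min at r.t., fluorescence polarization was read.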

A short description of test [8]: qHTS Validation Assay to Find Inhibitors of Chronic Active B-Cell Receptor Signaling (AID 485345; active means well fitted curve in the direction sought with a large enough effect in the main read-out, with a control signal flat, not every such curve was filed as active). An outline of the steps: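 TMD8 ABC-DLBCL cells with dox-inducible green luciferase–IκBα fusion and red native luciferase; compounds 46 uM–3 nM, 4 h at 37C with doxycycline in 0.5% FBS IMDM. Green/red ratio normalized to basal and 10 uM MG-132.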
In test [9] the target is RecQ-like DNA helicase BLM (Homo sapiens) (UniProt P54132). As to the kind of experiment: qHTS Validation Assay for Inhibitors of Bloom's syndrome helicase (BLM) (AID 2364). An outline of the steps: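 BLM 50 nM in 25 mM Tris-HCl pH 8.0, 5 mM NaCl, 2 mM MgCl2, 1 mM DTT, 0.01% Tween-20, 2.5 ug/ml poly(dI-dC); 15 min cpd preinc, RT. Start: 200 nM forked DNA + 2 mM ATP (final). TAMRA read, 2 reads 2 h apart.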
RecQ-like DNA helicase BLM (Homo sapiens), sequence (P54132 whole entry, looked up): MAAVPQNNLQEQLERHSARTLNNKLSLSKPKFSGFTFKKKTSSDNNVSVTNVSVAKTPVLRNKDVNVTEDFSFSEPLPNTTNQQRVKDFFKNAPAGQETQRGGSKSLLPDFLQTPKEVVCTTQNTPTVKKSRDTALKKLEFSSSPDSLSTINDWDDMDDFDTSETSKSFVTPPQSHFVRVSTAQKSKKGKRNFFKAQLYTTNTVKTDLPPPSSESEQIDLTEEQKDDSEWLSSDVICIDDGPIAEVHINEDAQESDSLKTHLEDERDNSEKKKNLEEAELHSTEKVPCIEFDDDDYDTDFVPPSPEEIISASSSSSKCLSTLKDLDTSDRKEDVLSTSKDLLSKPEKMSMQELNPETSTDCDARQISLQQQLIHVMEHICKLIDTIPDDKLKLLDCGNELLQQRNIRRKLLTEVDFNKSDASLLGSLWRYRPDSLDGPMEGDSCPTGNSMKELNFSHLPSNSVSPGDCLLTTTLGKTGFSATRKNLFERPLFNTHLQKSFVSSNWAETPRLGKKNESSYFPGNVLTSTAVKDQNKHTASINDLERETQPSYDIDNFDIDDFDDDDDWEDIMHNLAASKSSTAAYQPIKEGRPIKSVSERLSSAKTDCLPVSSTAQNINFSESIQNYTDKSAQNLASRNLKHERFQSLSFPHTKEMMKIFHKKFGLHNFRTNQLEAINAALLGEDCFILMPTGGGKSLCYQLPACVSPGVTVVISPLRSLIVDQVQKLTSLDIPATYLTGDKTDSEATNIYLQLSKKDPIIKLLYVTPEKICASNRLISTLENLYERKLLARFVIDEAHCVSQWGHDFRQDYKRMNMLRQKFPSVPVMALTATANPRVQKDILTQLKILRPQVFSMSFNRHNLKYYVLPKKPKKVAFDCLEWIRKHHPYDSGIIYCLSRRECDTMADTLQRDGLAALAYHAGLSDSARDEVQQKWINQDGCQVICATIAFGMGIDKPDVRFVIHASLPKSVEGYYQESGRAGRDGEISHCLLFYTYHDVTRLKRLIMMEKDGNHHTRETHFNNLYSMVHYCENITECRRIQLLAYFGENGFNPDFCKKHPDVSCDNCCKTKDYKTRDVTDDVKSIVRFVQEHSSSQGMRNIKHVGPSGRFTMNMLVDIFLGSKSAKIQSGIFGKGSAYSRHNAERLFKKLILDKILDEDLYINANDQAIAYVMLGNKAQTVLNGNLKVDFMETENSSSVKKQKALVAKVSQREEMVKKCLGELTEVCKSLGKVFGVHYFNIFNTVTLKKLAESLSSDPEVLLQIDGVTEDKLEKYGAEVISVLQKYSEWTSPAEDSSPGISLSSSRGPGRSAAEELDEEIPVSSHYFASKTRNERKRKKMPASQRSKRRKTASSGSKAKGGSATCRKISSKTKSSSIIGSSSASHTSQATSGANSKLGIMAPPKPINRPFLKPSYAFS

Test [10] can be described thus: Cytometric Cell-Based qHTS for Inhibitors of the mTORC1 Signaling Pathway in MEF (Tsc2-/-, p53-/-) Cells (AID 2660).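 Further: percent of cells above a phospho-rpS6 to PI ratio cutoff in each well; series mostly up to about 38 µM.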 An outline of the steps:
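Tsc2-/-, p53-/- MEFs (empty vector) exposed to compound 24 h at 37 C, fixed, stained with Alexa-488 anti-phospho-rpS6 Ser235/236 and propidium iodide. Acumen laser scanning; phospho-S6/PI ratio thresholded against 7.5 nM rapamycin, reported as % positive cells.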

Structures are written as SMILES. Results filed as inconclusive are left out. Activity calls are given as the source filed them. Unless noted, the call rests on the fitted dose curve; in most records, active means well fitted curve in the direction sought with a large enough effect; inconclusive means small, poorly fitted or top-dose-only effect, or another doubt; inactive means no such curve, though single readings can be large; an effect the other way counts as inactive or inconclusive.

DNA polymerase III PolC-type (Bacillus subtilis (strain 168)), sequence (P13267 whole entry, looked up): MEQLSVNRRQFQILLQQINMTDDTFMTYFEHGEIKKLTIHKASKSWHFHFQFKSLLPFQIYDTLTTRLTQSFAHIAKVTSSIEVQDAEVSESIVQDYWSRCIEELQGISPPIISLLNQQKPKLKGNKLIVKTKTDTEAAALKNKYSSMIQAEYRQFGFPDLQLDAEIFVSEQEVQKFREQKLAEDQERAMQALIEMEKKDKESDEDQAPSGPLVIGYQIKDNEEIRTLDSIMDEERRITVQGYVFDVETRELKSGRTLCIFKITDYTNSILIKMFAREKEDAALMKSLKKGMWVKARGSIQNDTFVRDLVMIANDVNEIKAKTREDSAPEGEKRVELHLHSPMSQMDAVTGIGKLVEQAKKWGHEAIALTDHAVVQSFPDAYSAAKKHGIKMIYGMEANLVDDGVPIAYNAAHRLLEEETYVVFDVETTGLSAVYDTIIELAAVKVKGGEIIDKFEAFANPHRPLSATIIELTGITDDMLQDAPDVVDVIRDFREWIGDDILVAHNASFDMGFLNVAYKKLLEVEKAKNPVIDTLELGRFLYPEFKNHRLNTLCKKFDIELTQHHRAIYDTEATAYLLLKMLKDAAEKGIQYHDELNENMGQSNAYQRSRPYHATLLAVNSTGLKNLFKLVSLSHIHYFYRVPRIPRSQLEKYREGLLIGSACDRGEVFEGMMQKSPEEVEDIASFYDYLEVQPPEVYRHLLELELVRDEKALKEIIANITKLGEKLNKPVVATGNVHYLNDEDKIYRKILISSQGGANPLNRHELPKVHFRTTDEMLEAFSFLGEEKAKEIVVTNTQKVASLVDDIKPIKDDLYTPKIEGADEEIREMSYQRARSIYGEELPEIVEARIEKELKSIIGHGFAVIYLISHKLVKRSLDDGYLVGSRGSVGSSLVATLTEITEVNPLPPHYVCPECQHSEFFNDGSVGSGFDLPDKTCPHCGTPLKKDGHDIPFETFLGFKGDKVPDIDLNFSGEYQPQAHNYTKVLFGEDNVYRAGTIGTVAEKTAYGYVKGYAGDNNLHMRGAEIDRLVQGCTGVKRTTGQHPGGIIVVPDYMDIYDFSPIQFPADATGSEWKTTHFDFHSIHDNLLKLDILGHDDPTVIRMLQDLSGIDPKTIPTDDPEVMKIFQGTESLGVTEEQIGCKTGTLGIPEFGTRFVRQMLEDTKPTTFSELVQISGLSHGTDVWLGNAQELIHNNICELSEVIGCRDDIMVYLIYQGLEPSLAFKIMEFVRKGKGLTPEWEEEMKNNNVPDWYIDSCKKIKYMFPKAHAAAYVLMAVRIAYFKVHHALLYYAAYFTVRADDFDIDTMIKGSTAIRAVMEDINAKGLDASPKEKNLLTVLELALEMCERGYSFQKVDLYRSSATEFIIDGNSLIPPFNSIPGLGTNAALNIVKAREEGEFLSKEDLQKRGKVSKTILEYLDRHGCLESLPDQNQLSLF
Tumor susceptibility gene 101 protein (Homo sapiens), sequence (Q99816 whole entry, looked up, the tested form may be a part): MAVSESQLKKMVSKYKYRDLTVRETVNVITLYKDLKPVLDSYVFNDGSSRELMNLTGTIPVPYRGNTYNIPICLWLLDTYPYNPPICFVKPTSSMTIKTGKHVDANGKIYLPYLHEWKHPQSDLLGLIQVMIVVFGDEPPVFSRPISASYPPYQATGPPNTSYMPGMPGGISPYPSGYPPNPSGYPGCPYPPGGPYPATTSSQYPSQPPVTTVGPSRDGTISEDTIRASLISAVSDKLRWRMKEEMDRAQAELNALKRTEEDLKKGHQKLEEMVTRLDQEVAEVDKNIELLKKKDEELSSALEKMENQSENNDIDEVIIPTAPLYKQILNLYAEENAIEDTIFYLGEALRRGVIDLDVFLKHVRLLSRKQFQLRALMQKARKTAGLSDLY

For `CC(C)C(=O)c1c(C(C)C)nn2ccccc12`, the Potency entry in test [1], in test [2] and in test [3] was “inactive” in each case. Besides, the compound was called inactive in test [4], in test [5], in [6], in [7] and in [8].
As to `C=Cc1c(C)c2cc3[nH]c(cc4nc(cc5nc(cc1[nH]2)C(C)=C5CCC(=O)O)C(CCC(=O)O)=C4C)c(C)c3C=C`, the compound was classed as inactive in test [9], in test [4], in test [7] and in [8]. Also, the Potency result in [1], in test [2] and in [3] was “inactive” throughout.
As for `CN1CCN(C2Cc3ccccc3Sc3ccc(Cl)cc32)CC1` (stereo not given), the call in test [9], in [5] and in test [7] was inactive. Also, the Potency result in test [1] is “inactive”.
As to `CCN(CC)CCOC(=O)C1(C2CCCCC2)CCCCC1`, the compound was classed as inactive in test [9], in test [4], in [5], in [7] and in test [8]. Moreover, the Potency result in test [1], in test [2] and in test [3] was “inactive” throughout.
As to `NC(N)=NCCC[C@H](N)C(=O)O`, the compound was called inactive in test [9], in [4], in test [5], in test [7] and in test [8]. For the same compound, the Potency result in [1], in test [2] and in test [3] was “inactive” in each case.
As to `C[C@]12CC[C@@H]3c4ccc(O)cc4CC[C@H]3[C@@H]1CCC2=O`, the Potency result in test [1], in test [2] and in test [3] was “inactive” throughout. In addition, the compound was called inactive in test [4], in [5], in [6] and in test [7].
On to `C[C@H]1O[C@@H](n2cc(F)c(=O)[nH]c2=O)[C@H](O)[C@@H]1O`, for which the compound was called inactive in test [9] and in test [4].
With `CN(C)CCCN1c2ccccc2Sc2ccc(Cl)cc21`, the compound was classed as inactive in test [9], in test [5] and in test [7]. Also, the Potency entry in test [1] was “inactive”.
Regarding `CN(C)CCC=C1c2ccccc2CCc2ccccc21`, the call in test [9], in test [4], in [5], in test [6] and in test [7] was inactive. In addition, the Potency result in test [1] was “inactive”.
For the compound `CC(C(O)c1ccc(O)cc1)N1CCC(Cc2ccccc2)CC1` (stereo not given), the compound was classed as inactive in test [9], in test [5], in [6] and in test [7]. For the same compound, in test [1], the Potency entry was “inactive”. Moreover, the Potency in test [3] was 11.7 µM (active).
Regarding `CCCCCCCCCCCCCCCC(=O)NCCO`, the compound was called inactive in test [9], in test [4], in test [5], in test [7] and in test [8]. The Potency entry in [1], in test [2] and in test [3] was “inactive” throughout.
In the case of `CC1=C(CC(=O)O)c2cc(F)ccc2/C1=C\c1ccc(S(C)(=O)=O)cc1`, the compound was called inactive in test [9], in test [4], in [5], in test [7] and in [8]. The Potency entry in test [1], in test [2] and in test [3] was “inactive” in each case.
For the compound `CSc1ccc2c(c1)C(N1CCN(C)CC1)Cc1ccccc1S2` (stereo not given), the compound was called inactive in test [9], in test [5] and in [7]. For the same compound, the Potency entry in test [2] was “inactive”.
`Cc1cc(N)c2ccccc2[n+]1CCCCCCCCCC[n+]1c(C)cc(N)c2ccccc21`: the compound was called inactive in [9], in test [5], in test [7] and in test [8]. In [1], the Potency entry was “inactive”. Besides, the Potency in test [3] is 7.36 µM (active).
With `CSc1ccc2c(c1)N(CCC1CCCCN1C)c1ccccc1S2` (stereo not given), the outcome in [9], in test [5] and in test [7] was inactive. In addition, the Potency entry in test [2] is “inactive”.
Take `N=c1c[n+](N2CCOCC2)[n-]o1`: the result in test [9], in [4], in test [5], in test [6], in test [7] and in test [8] was inactive. Moreover, the Potency result in test [1], in test [2] and in [3] was “inactive” throughout.
With `Nc1cc(=O)[nH]c(N)n1`, the Potency entry in [1], in test [2] and in test [3] was “inactive” throughout. Moreover, the outcome in test [4], in test [5], in [6], in test [7] and in [8] was inactive.
For `CCN(CC)CCNC(=O)c1cc(Cl)c(N)cc1OC`, the outcome in test [9], in test [4], in test [5], in test [7] and in [8] was inactive. For the same compound, the Potency result in test [10], in test [1], in test [2] and in test [3] was “inactive” each time.
With `CNCCCC1c2ccccc2C=Cc2ccccc21`, the result in test [9], in test [4], in test [5], in test [7] and in test [8] was inactive. Besides, the Potency entry in [1], in test [2] and in test [3] was “inactive” throughout.
`CN(C)CCCN1c2ccccc2CCc2ccccc21`: the result in test [9], in [4], in [7] and in test [8] was inactive. For the same compound, in test [1], the Potency entry was “inactive”.
Regarding `COc1ccc(Cl)cc1C(=O)NCCc1ccc(S(=O)(=O)NC(=O)NC2CCCCC2)cc1`, the Potency entry in test [10], in test [1], in test [2] and in test [3] was “inactive” each time. Moreover, the compound was called inactive in [4], in test [5], in test [7] and in test [8].
With `NC(=O)c1ncn([C@@H]2O[C@H](CO)[C@@H](O)[C@H]2O)n1`, the compound was classed as inactive in [9], in test [4], in test [5], in test [7] and in test [8]. In addition, the Potency entry in [1], in test [2] and in test [3] was “inactive” in each case.
On to `OCCN1CCN(CCCN2c3ccccc3Sc3ccc(Cl)cc32)CC1`, for which the result in test [9], in test [5], in test [6] and in test [7] was inactive. The Potency result in test [1] is “inactive”. In addition, the Potency in [3] was 7.36 µM (active).
On to `CCN(CC)CCCC(C)Nc1c2ccc(Cl)cc2nc2ccc(OC)cc12` (stereo not given), for which the outcome in test [9] and in [7] was inactive. Further, the Potency is 18.5 µM (active) in test [1] and 14.7 µM (active) in test [2].
